Experimental data as given in PubChem BioAssay (NCI).
This is part of a sample that, as a whole, favours compounds with a hit. Of some 79,000 tested, about 15% had one in any assay. Values without a mark were called inactive. Activity calls are given as the source filed them. Cut-off read from the data, not from the text of the source: active = growth inhibition above about 70%; inactive = the rest.

Columns and labels:
[1] = NCI Yeast Anticancer Drug Screen. Data for the rad50 strain (AID 155);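 note: 0% = growth of vehicle-only cultures of the same strain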; settings: S. cerevisiae rad50 strain growth inhibition; at 50.0 µM; hits give high values
How it was run: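 Yeast carrying a defined DNA repair defect were exposed to test compounds, and growth was compared with vehicle-treated controls to give percent inhibition.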

[2] = NCI Yeast Anticancer Drug Screen. Data for the mec2-1 strain (AID 157); settings: S. cerevisiae mec2-1 strain, at 50.0 µM, hits give high values
How it was run: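 Cells of the genetically defined mec2-1 yeast strain are incubated with test compound. Inhibition of growth is calculated against vehicle-treated controls.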

[3] = NCI Yeast Anticancer Drug Screen. Data for the sgs1 mgt1 strain (AID 161);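 note: 0% = growth of cultures given vehicle only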; settings: S. cerevisiae sgs1 mgt1 strain, at 50.0 µM, hits give high values
How it was run: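 Inhibition of yeast growth, normalised to vehicle-treated controls, is reported for a strain bearing genetic alterations in DNA damage repair.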

[4] = NCI Yeast Anticancer Drug Screen. Data for the cln2 rad14 strain (AID 165);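 note: 0% = growth equal to vehicle treated cultures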; settings: S. cerevisiae cln2 rad14 strain, at 50.0 µM, hits give high values
How it was run: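 The screen exposed genetically defined yeast (cln2 rad14) to test compounds and scored growth inhibition relative to vehicle-treated controls.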

[5] = NCI Yeast Anticancer Drug Screen. Data for the bub3 strain (AID 167); settings: S. cerevisiae bub3 mutant strain, at 50.0 µM, hits give high values
How it was run: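 Compounds were applied to a genetically altered yeast strain carrying a cell-cycle control defect. Growth inhibition was scored against vehicle-treated controls.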

[6] = NCI Yeast Anticancer Drug Screen. Data for the mlh1 rad18 strain (AID 175); settings: S. cerevisiae mlh1 rad18 strain growth inhibition; at 50.0 µM; hits give high values
How it was run: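 Compound-treated yeast growth, normalised to vehicle controls. Strain bears defined DNA repair mutations.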

SMILES	growth inhibition [1]	growth inhibition [2]	growth inhibition [3]	growth inhibition [4]	growth inhibition [5]	growth inhibition [6]
N#C/C(=C\N1CC(=O)NC1=S)C(N)=O	-79.8%	-12.6%	-30.9%	-22.1%	-23.2%	-69.5%
CCNC(=O)C(C(=O)OC)c1ccccc1 (stereo unspecified)	3.7%	-1.5%	5.3%	-3.45%	30.8%	1.2%
c1ccc(CCCOCCCc2ccccc2)cc1	24.9%	14.8%	9.15%	7.4%	51.2%	22.4%
NS(=O)(=O)c1ccc(N=Nc2nc3[nH]c(=O)[nH]c(=O)c3[nH]2)cc1	22.3%	-9.2%	3.05%	-4.85%	-7.2%	18.6%
O=C(Oc1ccc([N+](=O)[O-])cc1)C1CCCN1C(=O)OCc1ccccc1 (stereo unspecified)	-6.55%	-13.7%	7.55%	8.5%	7.2%	0.15%
CC(C)(C)C1=NNC(c2ccccc2)C1 (stereo unspecified)	5.25%	-3.75%	-14.7%	5.5%	-1.25%	12.6%
O=c1cc(N2CCOCC2)n2c(ccc3ccccc32)n1	-17.9%	-2.4%	-10.4%	13.2%	22%	-2.6%
O=C(O)C12C3CCC(C3)C1(C(=O)O)C1CCC2C1 (stereo unspecified)	-13.3%	-13.9%	-14.4%	24.3%	-0.65%	-12.2%
COc1ccc2c3c(c4ccccc4c2c1)C(=O)OC3=O	27.8%	11.2%	16.7%	18.6%	21.8%	19.2%
c1ccc2c(c1)CNNC2	11.3%	-4.4%	-5.55%	11.3%	15.8%	-8.1%
CC(C(=O)c1ccc(Cl)cc1)/C(=N/NC(=O)NN)C(=O)Nc1cccc(C(F)(F)F)c1 (stereo unspecified)	-8.45%	-16.6%	-58.5%	-56%	18.6%	-6.95%
Nc1cc2c(cc1[N+](=O)[O-])-c1cccc(F)c1C2	63.6%	7.65%	0.65%	10.8%	-9.15%	33%
O=C1c2ccccc2C(=O)N1CN1CCC(CCCC2CCN(CN3C(=O)c4ccccc4C3=O)CC2)CC1	-58.5%	-34.2%	-36.3%	-11.1%	-48.1%	-44.8%
CCOCC(=O)NC1Cc2cc(OC)c(OC)cc2C1O (stereo unspecified)	-29.8%	-6.2%	0.1%	-17.1%	2.15%	15.6%
Cc1ccc(NC(=O)CCC(CC(=O)C(C)(C)C)=NNC(=O)C(=O)NN)cc1C	-25.8%	-19.3%	-19.4%	-23.5%	-7.4%	-22.2%
Cc1ccc2c(=O)cc(-c3cccc(F)c3)[nH]c2n1	-4.9%	-0.9%	-11%	23.9%	-6.25%	-16.4%
C1=C(CN2CCCCC2)Oc2ccccc2O1	25.3%	36.9%	42.5%	46%	21.3%	34.9%
CC(=O)/C(=C\c1ccc(C(F)(F)F)cc1)C(=O)CCN(C)C	43.4%	0.05%	51.6%	19.6%	3.25%	25.7%
CC1([N+](=O)[O-])C(=O)C2(N3CCCC3)CCCC2C1c1ccccc1 (stereo unspecified)	0.5%	8.4%	-10.9%	-2.25%	8.3%	-9.35%
Cc1ccc(S(=O)(=O)/N=C/C=P(c2ccccc2)(c2ccccc2)c2ccccc2)cc1	11.4%	7.45%	-22.1%	-19%	-2.1%	-3.65%
CCN(CC)c1ccc(/C=C(\C#N)C(N)=S)cc1	35.4%	23.6%	45.2%	0.85%	15.6%	16.5%

SMILES	growth inhibition [1]	growth inhibition [2]	growth inhibition [3]	growth inhibition [4]	growth inhibition [5]	growth inhibition [6]
NCCOc1ccccn1	-1.7%	-10.8%	-0.6%	-10.7%	1%	-1.9%
COc1ccc2c(c1)C=C(C(C)(C)C)NS2(=O)=O	23.6%	-22.6%	2%	-12.7%	59%	63.4%
CCc1n[nH]c(=O)n1/N=C/c1c(O)ccc2ccccc12	0.45%	10.8%	1.05%	9.05%	6%	18.9%
CN(C)c1ccc(/C=C/c2ccc(/C=C/c3ccc(N(C)C)cc3)cc2)cc1	-15.1%	-9.9%	5%	10.2%	-11.4%	20.8%
O=C(Nc1ccc(Cl)cc1)Nc1nnc(-c2ccc(F)cc2)o1	5.5%	9.25%	7.75%	-70.3%	-25%	17.4%
CC(C)(C)CC(C)(C)c1cc2c(O)c(c1)Cc1cc(C(C)(C)CC(C)(C)C)cc(c1O)Cc1cc(C(C)(C)CC(C)(C)C)cc(c1O)Cc1cc(C(C)(C)CC(C)(C)C)cc(c1O)Cc1cc(C(C)(C)CC(C)(C)C)cc(c1O)C2	20.5%	33.4%	8.75%	31.4%	6.3%	24.2%
CCN(CC)C(=O)C1=C(C)NC(C)=C(C(=O)N(CC)CC)C1	-36.7%	-55%	-18.6%	-22.1%	-8.35%	-68.5%
Cc1ccc([N+](=O)[O-])cc1N1CCNC1=O	8.05%	-17.2%	-12.2%	-62.7%	9%	-21.9%
COc1ccc([C@H]2CC3C(=O)N(c4ccc(OC)cc4)C(=O)C3c3[nH]c4ccccc4c32)cc1 (stereo partly specified)	-10.1%	-2.95%	-1.05%	-64.2%	-16.4%	-16.9%
CC1CC(=O)c2c(O)ccc(O)c21 (stereo unspecified)	-6.1%	-3.65%	-8.9%	-17.4%	-8.15%	12.2%
O=C(CCSc1ncnc2nc[nH]c12)c1ccccc1	-24.8%	20.4%	-3.05%	-36.2%	4.3%	12.1%
O=C(O)c1nnn(Cc2ccccc2)c1C(=O)O	7.75%	-6%	-17.6%	2.35%	15.8%	20%
Cc1[nH]c(=O)[nH]c(=O)c1/C=C/C(=O)NC(CO)CS(=O)C(C)C (stereo unspecified)	83.2% (active)	63.5%	95.4% (active)	64.7%	79.7% (active)	85.7% (active)
CC12CCC(/C(=N/O)C1=O)C2(C)C (stereo unspecified)	2.15%	-2.15%	1.1%	-74.5%	-1.8%	4.25%
O=C(N/N=C\c1ccc(Cl)cc1Cl)C1CC1	-19.8%	-3.8%	-7.6%	-19.2%	-19.3%	-24.9%
CN1CCC(O)(c2ncc(Br)c3ccccc23)CC1	17.1%	-7.8%	24.9%	10.8%	11.2%	39.6%
CCCCN(CCCC)S(=O)(=O)c1ccc(OCCOc2ccc(S(=O)(=O)N(CCCC)CCCC)cc2)cc1	10.7%	-1.4%	15.2%	-12.4%	-5.1%	7.75%
O=C1c2ccccc2-c2nc3cc4ccccc4cc3nc21	20.1%	15.6%	22.5%	5.85%	11.4%	74% (active)
S=C1c2cc(Cl)ccc2NC(=NC2CCCC2)C2CSCN12 (stereo unspecified)	7.65%	14.7%	51.5%	-3.25%	33.3%	28.5%
O=C(O)C1C2C=CC(O2)C1C(=O)Nn1cccc1 (stereo unspecified)	6.5%	-7.5%	-17.6%	-12.8%	-16.6%	-6.75%
